# Some of the results follow. Active and inactive are the calls of the source. No rule for the calls is given here.
# Molecular target: Hepatocyte nuclear factor 4-alpha (Homo sapiens) (UniProt P41235)
# Experiment: HNF4-alpha DNA association modulation retest – biochemical, fluorescence polarization, FITC-DNA, confirmation (AID 1224897)
# Details: HNF4A-FITC DNA binding, 1 h, at 12.5 µM, stronger effect = higher value
# Chain of Hepatocyte nuclear factor 4-alpha (Homo sapiens) (P41235 whole entry, looked up): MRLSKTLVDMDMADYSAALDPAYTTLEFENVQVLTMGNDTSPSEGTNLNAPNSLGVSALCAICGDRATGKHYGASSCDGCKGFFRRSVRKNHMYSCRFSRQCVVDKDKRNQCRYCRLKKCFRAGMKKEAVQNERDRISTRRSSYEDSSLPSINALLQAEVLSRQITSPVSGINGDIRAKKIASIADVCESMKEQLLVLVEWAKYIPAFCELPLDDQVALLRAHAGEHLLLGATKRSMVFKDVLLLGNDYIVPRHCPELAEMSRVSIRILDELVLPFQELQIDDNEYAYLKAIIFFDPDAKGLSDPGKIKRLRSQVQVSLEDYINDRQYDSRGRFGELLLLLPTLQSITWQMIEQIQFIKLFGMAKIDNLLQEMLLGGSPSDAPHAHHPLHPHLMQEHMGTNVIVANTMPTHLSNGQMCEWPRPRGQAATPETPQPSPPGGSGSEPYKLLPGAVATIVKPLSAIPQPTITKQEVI
smiles,measurement,value
COc1ccccc1N=Nc1c(O)[nH]c(=S)[nH]c1=O,activity change,112% (active)
